# PrPC TRFRET – inhibitors of human cell surface prion protein PrPC, primary screen, cell-based, TR-FRET; inhibition, % at 13.8 µM; 370,000 tested, 0.43% active; TR-FRET read-out; Major prion protein (Homo sapiens), P04156; in the data active means inhibition above about 24%; further: 0% = median of the test wells and 100% = reference compound wells
# GDH-TPI counter-1 – GDH-TPI coupling enzyme inhibitors, primary screen, artefact control for M. tuberculosis FBA inhibitor project, biochemical, absorbance, full deck; GDH-TPI coupled enzyme counterscreen, NADH absorbance; inhibition, % at 4.8 µM; 360,000 tested, 1.2% active; AID 588335, 2011; in the data active means inhibition above about 30%;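 further: 0% = DMSO wells and 100% = wells lacking the enzyme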
# BJeLR lethal – MLPCN primary cell-based screen for lethality selective to Ras in HRASV12 cells; BJeLR (HRASV12) viability, CellTiter-Glo ATP luminescence, 48 h; inhibition, % (no concentration beside the values); 300,000 tested, 0.17% active; AID 1554, 2009; in the data active means inhibition above about 50%
# FBA Mtb inh – Mtb FBA enzyme inhibitors, primary screen, biochemical, fluorescence, strain H37Rv | Fructose-bisphosphate aldolase (Mycobacterium tuberculosis (strain ATCC 25618 / H37Rv)), … | purified M. tuberculosis FBA, fluorescence read-out | inhibition, % at 1 µM | 360,000 tested, 2.3% active;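 further: 0% = vehicle and 100% = reference inhibitor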
# Target sequence (P9WQA3 whole entry, looked up): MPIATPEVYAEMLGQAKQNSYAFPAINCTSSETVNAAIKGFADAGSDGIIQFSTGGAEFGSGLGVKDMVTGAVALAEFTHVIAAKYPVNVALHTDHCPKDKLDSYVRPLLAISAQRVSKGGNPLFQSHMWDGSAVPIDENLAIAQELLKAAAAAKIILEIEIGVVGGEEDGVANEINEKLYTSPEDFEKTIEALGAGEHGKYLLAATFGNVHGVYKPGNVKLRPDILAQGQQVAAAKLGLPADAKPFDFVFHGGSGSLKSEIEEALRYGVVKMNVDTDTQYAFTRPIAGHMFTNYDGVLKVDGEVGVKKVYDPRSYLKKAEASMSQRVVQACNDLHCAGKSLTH
# PfHsp40 yeast – rescue of yeast from PfHsp40 toxicity, primary screen, S. cerevisiae, ATP luminescence; S. cerevisiae expressing PfHsp40, growth rescue; growth rescue, % at 12.5 µM; 340,000 tested, 0.68% active; AID 504582, 2011; in the data active means growth rescue above about 28%, passing the limit was not always enough;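 further: yeast W303a lacking pdr1 and pdr3 grown in galactose medium; growth measured after three days at 30 °C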
# PrP 5UTR inh – inhibition of PrP 5' UTR reporter expression | cell-based PrP 5' UTR mRNA reporter, plate reader | inhibition, % (test concentration not listed) | 340,000 tested, 0.35% active | AID 488862, 2010; in the data active means inhibition above about 52%; further: 0 = median of the neutral control wells
# Mtb FBA confirm – M. tuberculosis aldolase blockers, biochemical, fluorescence, strain H37Rv, confirmation | AID 651616, 2012 | shares compounds with FBA Mtb inh | 5,600 tested, 78% active | inhibition, % at 1 µM | purified M. tuberculosis FBA, fluorescence read-out;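 further: 0% = vehicle wells and 100% = reference inhibitor wells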
# GDH-TPI counter-2 – GDH-TPI coupling enzyme inhibitors, artefact control for M. tuberculosis FBA inhibitor project, biochemical, fluorescence, high throughput; inhibition, % at 1 µM; GDH-TPI coupled enzyme counterscreen; 5,600 tested, 81% active; AID 652141, 2013; shares compounds with FBA Mtb inh; in the data active means inhibition above about 10%
# * = called active by the depositor; x = no result shown; + = active, no number. An excerpt weighted towards active compounds, which were near 4.5% of everything screened. Unless noted, no stated cut-off is given here; in the data, active means inhibition above about 27%; inactive means the rest.
SMILES,PrPC TRFRET,GDH-TPI counter-1,BJeLR lethal,FBA Mtb inh,PfHsp40 yeast,PrP 5UTR inh,Mtb FBA confirm,GDH-TPI counter-2
C[C@@H]1CN(c2ccc(N3CCNC[C@@H]3C)cc2C#N)C[C@H](C)O1,-6,x,x,x,x,x,x,x
C=CCn1c(NC(=O)c2ccc(Br)o2)c(S(=O)(=O)c2ccccc2)c2nc3ccccc3nc21,3,1,7,50*,1,-24,52*,47*
Cc1ccc(-c2nc3ccccn3c2Nc2ccccc2)o1,3,8,1,108*,-1,-23,138*,127*
COc1cc(C=C2CN(C)C(=O)C2=O)ccc1O,-4,14,x,-21,x,x,x,x
CC(C)n1c(CN(C)c2ccccc2)nc2ccccc21,7,0,7,1,-1,-9,x,x
COc1ccc(-c2csc(N3CCC(c4ccccc4)C3)n2)cc1 (stereo not given),1,1,-3,45*,0,-54,133*,91*
CCN1CCCC1CNC(=O)c1cc2c(-c3cccc(OC)c3)nn(C)c2s1 (stereo not given),6,2,12,36*,1,-34,100*,59*
Cc1ccc(-c2c(NC(=O)c3ccc(F)cc3)nc3ncccn23)cc1,-11,x,x,x,x,x,x,x
CN(CC(=O)Nc1ccc(Cl)c(S(=O)(=O)N(C)C)c1)Cc1ccccc1,2,2,1,53*,0,-40,+,+
Cc1coc2c1c(C)cc1oc(=O)c(CC(=O)N[C@@H](CC(C)C)C(=O)O)c(C)c12,7,19,-1,79*,6,-10,177*,141*
CCOC(=O)C1CCN(c2nc3cc(OC)ccc3cc2C#N)CC1,-6,4,2,24,1,-15,x,x
c1ccc2c(c1)[nH]c1cnccc12,8,17,0,37*,0,-3,32*,41*
O=C1OC(C(Cl)(Cl)Cl)Nc2ccccc21 (stereo not given),-5,x,x,40*,x,x,+,+
CC(C)OCCCn1c(=NC(=O)c2ccncc2)c(C#N)cc2c(=O)n3ccccc3nc21,1,5,10,4,0,x,x,x
COc1ccccc1-c1nc(C(N)=O)c2[nH]c(=O)n(-c3cccc(C)c3)c2n1,-1,29,-3,48*,1,-9,+,195*
O=C(CCCCCn1c(=S)[nH]c2ccc(Br)cc2c1=O)NCC1CCCO1 (stereo not given),-1,0,-7,3,-1,-13,x,x
O=C(c1ccco1)N1CCN(C(=O)c2cccn3c(=O)c4c5c(sc4nc23)CCCC5)CC1,-6,28,x,34*,0,-13,189*,145*
CC(=O)Nc1ccc(N2C(=O)c3cccc(NC(C)=O)c3C2=O)cc1,5,1,4,-2,0,-9,x,x
CC(C)(C)C(=O)/C(=C/c1ccc(Cl)cc1)n1cncn1,-1,-5,15,-1,1,-2,x,x
CC(C)N(C(=O)[C@H]1C[C@H](CC(=O)NCCN2CCOCC2)C(=O)N2CCc3c([nH]c4cc(-c5ccco5)ccc34)[C@]12C)C(C)C,-1,4,x,36*,-2,-4,150*,124*
COC(=O)[C@]12C[C@H](CC(=O)NCc3cccc4ccccc34)C(=O)N(CCC3=CCCCC3)C1=C[C@H](C(C)C)O[C@@H]2C1CC1,-1,x,x,x,x,x,x,x
COCCn1nnnc1CN(Cc1ccco1)Cc1cc2cc3c(cc2[nH]c1=O)OCO3,-2,22,14,48*,0,-11,+,+
CC1(CCc2ccc3c(c2)OCO3)NC(=O)c2ccccc2N1 (stereo not given),3,-4,10,50*,-1,-16,150*,114*
CCCC(=O)Nc1ccc2c(c1)nc1n2CCN(C2CCCCC2)C1,9,5,x,63*,-1,-11,194*,178*
CCC1CCCN1Cn1cnc2c([nH]c3ccc(OC)cc32)c1=O (stereo not given),-8,10,2,54*,0,-27,94*,74*
SMILES,PrPC TRFRET,GDH-TPI counter-1,BJeLR lethal,FBA Mtb inh,PfHsp40 yeast,PrP 5UTR inh,Mtb FBA confirm,GDH-TPI counter-2
Cc1cc(C)c(N)c(C(=O)O)c1,6,-9,9,48*,-2,-23,+,+
CC(Cc1cccnc1)NC(=O)c1cc(COc2ccc(F)cc2Cl)on1 (stereo not given),0,9,-9,3,0,-7,x,x
COC(=O)c1cc(-c2ccc(-c3ccccc3)c(F)c2)c(=O)n2c1CCC2,2,x,x,x,x,x,x,x
CC(C(=O)N=Nc1c(O)[nH]c2ccccc12)n1cnc2ccccc2c1=O (stereo not given),-23,10,-11,-1,-1,48,x,x
O=C(NCCCc1ccccc1)OC1CCC12CCC(c1ccccc1)CC2 (stereo not given),-2,x,x,x,x,x,x,x
Nc1ncccc1C(=O)OCC(=O)N1CCN(S(=O)(=O)c2ccc(Cl)cc2)CC1,1,23,x,62*,-1,-2,9,-4
Cc1ccc2[nH]c(=O)c3cc(C(=O)NC(C)C)sc3c2c1,-1,19,6,74*,-2,-24,85*,68*
COc1ccc(N2CCN(CCCNC(=O)CCOC(C)(C)C)CC2)cc1,-1,x,x,x,x,x,x,x
Cc1cc(C(=O)c2cnc(/N=C/N(C)C)s2)cc(C)c1O,-15,19,2,-5,0,-22,x,x
Cn1c(=O)c2cc(S(=O)(=O)N3CCN(Cc4ccccc4)CC3)ccc2n(C)c1=O,-1,x,x,x,x,x,x,x
CC(C)OCCCn1c(=N)c(C(N)=S)cc2c(=O)n3ccccc3nc21,-26,8,-3,71*,-1,-19,92*,81*
COCCSc1nc(N)c2c3c(sc2n1)CN(C)CC3,-3,19,-3,52*,-1,-23,70*,48*
CN(C)c1nc(-c2ccccc2)c2cnn(Cc3ccccc3)c2n1,-9,2,-6,44*,2,-32,121*,112*
CCOC(=O)[C@@]12CCCC3=C1N(CCC3)C(=O)[C@H]2CC(=O)NCC1CCCCC1,0,x,x,x,x,x,x,x
CCOc1c2ccc(C(=O)N[C@H](C)C3CCCCC3)cc2nn1CC,-3,15,-2,64*,1,-15,53*,45*
